Source: PubChem BioAssay (EPA / NIEHS)
A structure can be active in one record and inactive in another. Active and inactive are the calls of the source. How the source made its calls: active means hit-call score of the fitted dose curve at least 0.9, where 1 is the maximum; inactive means score below 0.9.

Columns and labels:
[1] = read-out: Tissue Factor, F3 (gene 2152); assay: BSK_CASM3C_TissueFactor: BioMAP Diversity Plus: CASM3C Assay for Tissue Factor Biomarker Activity (AID 2283052); details: primary human coronary artery smooth muscle cells; actives raise or lower the signal;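 further: cell surface tissue factor protein level read by ELISA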
[2] = read-out: Interferon-gamma inducible Protein 10 (IP10), CXCL10 (gene 3627); assay: BSK_hDFCGF_IP10: BioMAP Diversity Plus: hDFCGF Assay for Interferon-gamma inducible Protein 10 (IP10) Biomarker Activity (AID 2283053); details: primary human foreskin fibroblasts; actives raise or lower the signal
Procedure, shortened: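 Cells: human dermal foreskin fibroblasts. Exposure: 24 h post-dosing. Detection: IP-10 ELISA, with values expressed against DMSO controls and fitted in both directions.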

[3] = read-out: Urokinase-type plasminogen activator receptor (uPAR), PLAUR (gene 5329); assay: BSK_CASM3C_uPAR: BioMAP Diversity Plus: CASM3C Assay for Urokinase-type plasminogen activator receptor (uPAR) Biomarker Activity (AID 2283054); details: primary human coronary artery smooth muscle cells; actives raise or lower the signal;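 further: cell-surface uPAR protein level quantified by ELISA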
[4] = read-out: Vascular cell adhesion molecule 1 (VCAM1), VCAM1 (gene 7412); assay: BSK_CASM3C_VCAM1: BioMAP Diversity Plus: CASM3C Assay for Vascular cell adhesion molecule 1 (VCAM1) Biomarker Activity (AID 2283055); details: primary human coronary artery smooth muscle cells; actives raise or lower the signal;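 further: VCAM-1 protein level quantified by ELISA on the cells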
[5] = read-out: Collagen III, COL3A1 (gene 1281); assay: BSK_hDFCGF_CollagenIII: BioMAP Diversity Plus: hDFCGF Assay for Collagen III Biomarker Activity (AID 2283056); details: primary human foreskin fibroblasts; actives raise or lower the signal
Procedure, shortened: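 ELISA read-out of collagen III from human skin fibroblast cultures sampled 24 h post-dosing. Values were derived by bidirectional fitting relative to the DMSO vehicle control.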

[6] = read-out: Epidermal growth factor receptor (EGFR), EGFR (gene 1956); assay: BSK_hDFCGF_EGFR: BioMAP Diversity Plus: hDFCGF Assay for Epidermal growth factor receptor (EGFR) Biomarker Activity (AID 2283057); details: primary human foreskin fibroblasts; actives raise or lower the signal
Procedure, shortened: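 Dosing human primary skin fibroblasts, then measuring surface EGFR by ELISA at 24 h, gives the endpoint; gains and losses relative to DMSO were fitted in both directions.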

[7] = read-out: Interleukin-8 (IL8), CXCL8 (gene 3576); assay: BSK_hDFCGF_IL8: BioMAP Diversity Plus: hDFCGF Assay for Interleukin-8 (IL8) Biomarker Activity (AID 2283058); details: primary human foreskin fibroblasts; actives raise or lower the signal
Procedure, shortened: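 Cells used are human skin primary fibroblasts. Chemical is added, cultures run 24 h, then IL-8 is quantified by ELISA, and gain or loss versus DMSO control is fitted in both directions.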

[8] = BSK_hDFCGF_Proliferation: Cell Proliferation Assessment in the BioMAP Diversity Plus: hDFCGF Assay (AID 2283059); details: primary human foreskin fibroblasts;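 further: curves fitted for both rise and fall of signal versus DMSO baseline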
Procedure, shortened: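 Sub-confluent human foreskin fibroblast cultures receive test chemical […]. Relative cell number is quantified by sulforhodamine B staining (0.1%, after 10% TCA fixation) at 560 nm, with bidirectional fitting referenced to DMSO.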

[9] = read-out: Macrophage colony-stimulating factor (MCSF), CSF1 (gene 1435); assay: BSK_hDFCGF_MCSF: BioMAP Diversity Plus: hDFCGF Assay for Macrophage colony-stimulating factor (MCSF) Biomarker Activity (AID 2283060); details: primary human foreskin fibroblasts; actives raise or lower the signal
Procedure, shortened: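 Primary human foreskin fibroblasts dosed with chemical; 24 h later, M-CSF quantified by ELISA; curves fitted in both directions vs DMSO negative control.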

[10] = BSK_hDFCGF_SRB: Viability Assessment in the BioMAP Diversity Plus: hDFCGF Assay (AID 2283061); details: primary human foreskin fibroblasts;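 further: cells exposed to compound for 24 h before the read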
Procedure, shortened: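 Readout is SRB absorbance at 560 nm, reflecting total protein in parallel cultures of human foreskin fibroblasts harvested 24 h after chemical dosing. Activity was fitted bidirectionally relative to DMSO.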

Measured: AC50

COCC(=O)N(c1c(C)cccc1C)[C@H](C)C(=O)OC
inactive: [1] | [2] | [3] | [4] | [5] | [6] | [7] | [8] | [9] | [10]

Oc1ccc(Cc2ccc(O)cc2)cc1
inactive: [1] | [2] | [3] | [4] | [5] | [6] | [7] | [8] | [9] | [10]

COc1ccccc1N
inactive: [1] | [2] | [3] | [4] | [5] | [6] | [7] | [8] | [9] | [10]

Cc1cc(Cl)ccc1OC(C)C(=O)O (configuration not stated)
inactive: [1] | [2] | [3] | [4] | [5] | [6] | [7] | [8] | [9] | [10]

Oc1c(Cl)cc(Cl)cc1Cl
inactive: [1] | [2] | [3] | [4] | [5] | [6] | [7] | [8] | [9] | [10]

Cc1ccccc1OP(=O)(Oc1ccccc1)Oc1ccccc1
inactive: [1] | [3] | [4] | [6] | [7]
active: [2] 19 µM | [5] 2.84 µM | [8] 20 µM | [9] 10.5 µM | [10] 29.2 µM

Oc1cccc(-c2ccccc2)c1
inactive: [2] | [3] | [6] | [7]
active: [1] 20 µM | [4] 31.7 µM | [5] 30 µM | [8] 35.3 µM | [9] 33.7 µM | [10] 30.7 µM

O=S(=O)(c1ccc(Cl)cc1)c1cc(Cl)c(Cl)cc1Cl
active: [3] 20 µM | [4] 0.016 µM | [5] 3.97 µM | [8] 20 µM
inactive: [1] | [2] | [6] | [7] | [9] | [10]

C[C@]12CC[C@@H](O)C[C@@H]1CC[C@@H]1[C@@H]2CC[C@]2(C)C(=O)CC[C@@H]12
inactive: [1] | [2] | [3] | [4] | [5] | [6] | [7] | [8] | [9] | [10]

CC1(C)[C@H](C(=O)O[C@H](C#N)c2cccc(Oc3ccccc3)c2)[C@@H]1/C=C(\Cl)C(F)(F)F
active: [5] 9.08 µM | [8] 7.37 µM
inactive: [1] | [2] | [3] | [4] | [5] | [6] | [7] | [8] | [9] | [10]

CCOP(=O)(OCC)OC(=CCl)c1ccc(Cl)cc1Cl
active: [1] 24.9 µM | [2] 36.4 µM | [3] 30.2 µM | [4] 33.8 µM | [5] 25.6 µM | [8] 37.4 µM | [9] 31 µM | [10] 30.8 µM
inactive: [6] | [7]

N#CCCC(Br)(C#N)CBr (configuration not stated)
inactive: [6]
active: [1] 12.7 µM | [2] 3.73 µM | [3] 15.6 µM | [4] 11.9 µM | [5] 17 µM | [7] 12.7 µM | [8] 0.4 µM | [9] 5.08 µM | [10] 7.68 µM

O=C(N[C@H]1CN2CCC1CC2)c1ccc2c(c1)OCCO2
inactive: [1] | [2] | [3] | [4] | [5] | [6] | [7] | [8] | [9] | [10]

CCOC(=O)CCN(SN(C)C(=O)Oc1cccc2c1OC(C)(C)C2)C(C)C
inactive: [6] | [7]
active: [1] 8.62 µM | [2] 37.1 µM | [3] 33.3 µM | [4] 20 µM | [5] 4.31 µM | [8] 15.2 µM | [9] 26 µM | [10] 31 µM

OC(Cc1ccccc1Cl)(Cn1cncn1)C1(Cl)CC1 (configuration not stated)
inactive: [1] | [2] | [3] | [4] | [5] | [6] | [7] | [8] | [9] | [10]

CCOP(=O)(OCC)SCCSCC
inactive: [1] | [2] | [3] | [4] | [5] | [6] | [7] | [8] | [9] | [10]

c1ccc2sc(SNC3CCCCC3)nc2c1
inactive: [1] | [2] | [3] | [4] | [5] | [6] | [7] | [8] | [9] | [10]

O=C(Cc1ccccc1)OCCc1ccccc1
inactive: [1] | [2] | [3] | [4] | [5] | [6] | [7] | [8] | [9] | [10]

CN(C)C(=S)S
inactive: [1] | [3] | [4] | [6]
active: [2] 18 µM | [5] 3.97 µM | [7] 30.9 µM | [8] 14.6 µM | [9] 14.2 µM | [10] 27.1 µM

CCN(CC)C(=O)C(Cl)=C(C)OP(=O)(OC)OC
inactive: [1] | [2] | [3] | [4] | [5] | [6] | [7] | [8] | [9] | [10]

CC(C)O.CC(C)O.OCCN(CCO)CCO.OCCN(CCO)CCO.[Ti]
active: [2] 30.9 µM | [9] 20 µM
inactive: [1] | [3] | [4] | [5] | [6] | [7] | [8] | [10]

Cc1cc(C(C)(C)c2ccc(O)c(C)c2)ccc1O
inactive: [2] | [6] | [7]
active: [1] 8.57 µM | [3] 17.1 µM | [4] 13.9 µM | [5] 15.6 µM | [8] 13.9 µM | [9] 15.3 µM | [10] 16.1 µM

O=C(CCl)NCO
inactive: [1] | [2] | [3] | [4] | [5] | [6] | [7] | [8] | [9]

Nc1ccc(N)cc1
inactive: [1] | [2] | [3] | [4] | [5] | [6] | [7] | [8] | [9] | [10]

CCOC(=O)CC(=O)CCl
active: [1] 14 µM | [4] 20 µM | [8] 19 µM | [9] 20 µM
inactive: [2] | [3] | [5] | [6] | [7] | [10]

Clc1cccc(Cl)c1Cl
inactive: [1] | [2] | [3] | [4] | [5] | [6] | [7] | [8] | [9] | [10]

Oc1cc(Cl)c(Cl)cc1Cl
active: [2] 20 µM | [5] 27.7 µM | [8] 15.2 µM | [10] 31.8 µM
inactive: [1] | [3] | [4] | [6] | [7] | [9]

O=C(O)COc1cc(Cl)c(Cl)cc1Cl
active: [1] 5.98 µM
inactive: [2] | [3] | [4] | [5] | [6] | [7] | [8] | [9] | [10]

CCCCOC(=O)COC(=O)c1ccccc1C(=O)OCCCC
inactive: [1] | [2] | [3] | [4] | [5] | [6] | [7] | [8] | [9] | [10]
active: [8] 20 µM

Cc1ccccc1OP(=O)(Oc1ccccc1C)Oc1ccccc1C
inactive: [1] | [5] | [7]
active: [2] 11.2 µM | [3] 20 µM | [4] 32.4 µM | [6] 11.8 µM | [8] 4.26 µM | [9] 7.75 µM | [10] 8.28 µM

OCCCCO
inactive: [1] | [2] | [3] | [4] | [5] | [6] | [7] | [8] | [9] | [10]

Cc1ccc2nc3sc(=O)sc3nc2c1
inactive: [1] | [2] | [4] | [5] | [6] | [7] | [9] | [10]
active: [3] 2.14 µM | [8] 5 µM

NC(=O)CCl
inactive: [1] | [2] | [3] | [4] | [6] | [7] | [8] | [9] | [10]
active: [5] 9.58 µM
